{"source": "paper PMC7862700", "about": "“An all-to-all approach to the identification of sequence-specific readers for epigenetic DNA modifications on cytosine”", "test_in_all_cases": "DAPPL (digital affinity profiling via proximity ligation, sequencing); 10 mM Tris-HCl pH 7.5, 50 mM NaCl, 1 mM DTT, 4% glycerol, room temperature, 30 min; GST-TFs on glutathione beads, 16-mer random dsDNA library, 0.1% formaldehyde crosslink after washing; high values mean tight binding", "conditions_in_all_cases": "protein: recombinant; tags: N-terminal GST; dsDNA, one strand shown", "key": {"ELK1": {"molecular_target": "T1, ELK1 (Homo sapiens, UniProt P19419 1-428)", "T1 sequence": "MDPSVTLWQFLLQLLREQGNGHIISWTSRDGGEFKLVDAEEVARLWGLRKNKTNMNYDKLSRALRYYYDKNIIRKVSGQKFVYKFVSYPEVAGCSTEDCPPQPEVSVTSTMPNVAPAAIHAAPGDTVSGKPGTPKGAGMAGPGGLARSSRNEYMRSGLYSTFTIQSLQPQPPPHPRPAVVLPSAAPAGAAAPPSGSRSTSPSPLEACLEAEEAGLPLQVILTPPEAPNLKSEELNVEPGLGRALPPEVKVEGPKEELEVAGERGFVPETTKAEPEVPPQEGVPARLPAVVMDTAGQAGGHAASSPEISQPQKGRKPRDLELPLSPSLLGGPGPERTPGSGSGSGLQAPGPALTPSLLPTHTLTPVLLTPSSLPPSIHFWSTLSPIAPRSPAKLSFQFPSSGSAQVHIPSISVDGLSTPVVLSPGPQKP", "procedure,_shortened": "(§1)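 Beads coated with glutathione captured GST-fused human transcription factors that had been expressed in yeast, and the factors were then given DNA barcodes and pooled with a tag-only sample. The pools were incubated with 200 nmole of a random double-stranded 16-mer DNA library in Tris/NaCl/DTT/glycerol buffer for 30 min at room temperature, washed, crosslinked with 0.1% formaldehyde and proximity-ligated with BsaI/T4 ligase at 37 °C for 1 h. PCR amplification and Illumina NextSeq500 sequencing came last. Binding signal is each hexamer's read frequency for a factor divided by its frequency for the tag-only sample.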"}, "GABPA": {"molecular_target": "T2, GABPA (Homo sapiens, UniProt Q06546 1-454)", "T2 sequence": "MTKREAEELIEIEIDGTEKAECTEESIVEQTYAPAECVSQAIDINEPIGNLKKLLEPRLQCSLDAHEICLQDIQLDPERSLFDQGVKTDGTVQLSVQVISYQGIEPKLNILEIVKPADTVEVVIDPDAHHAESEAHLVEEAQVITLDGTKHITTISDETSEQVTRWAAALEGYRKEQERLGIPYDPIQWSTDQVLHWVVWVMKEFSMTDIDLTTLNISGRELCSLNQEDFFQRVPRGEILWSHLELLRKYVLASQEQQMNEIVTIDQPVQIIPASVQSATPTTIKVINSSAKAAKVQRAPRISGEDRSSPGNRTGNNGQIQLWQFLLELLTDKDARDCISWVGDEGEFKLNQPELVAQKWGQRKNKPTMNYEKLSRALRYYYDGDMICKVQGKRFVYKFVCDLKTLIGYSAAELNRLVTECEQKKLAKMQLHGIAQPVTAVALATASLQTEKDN", "procedure,_shortened": "as §1"}, "ERG": {"molecular_target": "T3, ERG (Homo sapiens, UniProt P11308 1-479)", "T3 sequence": "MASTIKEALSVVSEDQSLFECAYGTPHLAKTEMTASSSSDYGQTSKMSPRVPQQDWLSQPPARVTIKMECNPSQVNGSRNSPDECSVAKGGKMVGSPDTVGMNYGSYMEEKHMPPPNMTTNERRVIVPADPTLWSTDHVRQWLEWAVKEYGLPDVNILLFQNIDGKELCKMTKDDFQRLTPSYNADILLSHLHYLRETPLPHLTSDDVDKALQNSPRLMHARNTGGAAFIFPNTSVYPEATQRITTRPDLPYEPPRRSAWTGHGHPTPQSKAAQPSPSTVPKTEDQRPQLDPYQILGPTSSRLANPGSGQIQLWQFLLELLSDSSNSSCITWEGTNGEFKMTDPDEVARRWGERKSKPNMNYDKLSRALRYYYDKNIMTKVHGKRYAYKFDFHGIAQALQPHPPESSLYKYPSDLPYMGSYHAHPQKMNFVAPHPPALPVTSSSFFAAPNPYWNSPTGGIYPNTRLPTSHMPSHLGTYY", "procedure,_shortened": "as §1"}, "ELF1": {"molecular_target": "ELF1 (Homo sapiens, UniProt P32519 1-619)", "sequence (P32519 whole entry)": "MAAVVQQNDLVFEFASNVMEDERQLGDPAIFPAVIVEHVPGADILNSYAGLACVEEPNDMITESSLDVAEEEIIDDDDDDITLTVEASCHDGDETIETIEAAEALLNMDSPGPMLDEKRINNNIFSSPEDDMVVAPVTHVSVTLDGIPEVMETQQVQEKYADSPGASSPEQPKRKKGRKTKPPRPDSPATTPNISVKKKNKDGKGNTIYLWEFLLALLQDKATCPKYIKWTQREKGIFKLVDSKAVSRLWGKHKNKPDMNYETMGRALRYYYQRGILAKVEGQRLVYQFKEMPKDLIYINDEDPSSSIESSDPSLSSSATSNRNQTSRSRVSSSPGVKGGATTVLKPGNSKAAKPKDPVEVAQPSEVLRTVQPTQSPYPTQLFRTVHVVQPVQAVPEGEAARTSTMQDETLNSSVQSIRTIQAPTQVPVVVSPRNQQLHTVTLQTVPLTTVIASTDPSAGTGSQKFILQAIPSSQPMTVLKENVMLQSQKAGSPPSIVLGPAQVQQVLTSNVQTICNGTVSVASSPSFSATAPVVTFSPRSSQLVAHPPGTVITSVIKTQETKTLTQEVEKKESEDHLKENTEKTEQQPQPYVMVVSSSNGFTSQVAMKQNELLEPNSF", "procedure,_shortened": "as §1"}, "EHF": {"molecular_target": "T4, EHF (Homo sapiens, UniProt Q9NZC4 1-300)", "T4 sequence": "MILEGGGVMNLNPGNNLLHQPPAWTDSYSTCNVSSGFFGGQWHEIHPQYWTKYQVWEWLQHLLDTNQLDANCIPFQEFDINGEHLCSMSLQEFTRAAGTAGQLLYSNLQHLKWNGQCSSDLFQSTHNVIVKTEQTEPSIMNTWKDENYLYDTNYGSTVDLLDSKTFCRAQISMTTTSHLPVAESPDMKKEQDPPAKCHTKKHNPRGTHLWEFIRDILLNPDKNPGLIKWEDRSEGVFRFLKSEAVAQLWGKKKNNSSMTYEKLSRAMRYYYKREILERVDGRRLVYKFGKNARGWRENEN", "procedure,_shortened": "as §1"}, "SPIB": {"molecular_target": "SPIB (Homo sapiens, UniProt Q01892 1-262)", "sequence (Q01892 whole entry)": "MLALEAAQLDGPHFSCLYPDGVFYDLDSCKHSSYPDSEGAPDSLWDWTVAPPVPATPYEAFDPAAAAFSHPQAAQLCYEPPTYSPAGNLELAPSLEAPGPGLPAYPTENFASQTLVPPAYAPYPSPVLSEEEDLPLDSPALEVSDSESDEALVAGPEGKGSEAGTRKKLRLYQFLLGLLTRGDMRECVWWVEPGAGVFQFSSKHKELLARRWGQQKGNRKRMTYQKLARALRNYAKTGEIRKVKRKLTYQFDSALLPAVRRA", "procedure,_shortened": "as §1"}, "ELK3": {"molecular_target": "T5, ELK3 (Homo sapiens, UniProt P41970 1-407)", "T5 sequence": "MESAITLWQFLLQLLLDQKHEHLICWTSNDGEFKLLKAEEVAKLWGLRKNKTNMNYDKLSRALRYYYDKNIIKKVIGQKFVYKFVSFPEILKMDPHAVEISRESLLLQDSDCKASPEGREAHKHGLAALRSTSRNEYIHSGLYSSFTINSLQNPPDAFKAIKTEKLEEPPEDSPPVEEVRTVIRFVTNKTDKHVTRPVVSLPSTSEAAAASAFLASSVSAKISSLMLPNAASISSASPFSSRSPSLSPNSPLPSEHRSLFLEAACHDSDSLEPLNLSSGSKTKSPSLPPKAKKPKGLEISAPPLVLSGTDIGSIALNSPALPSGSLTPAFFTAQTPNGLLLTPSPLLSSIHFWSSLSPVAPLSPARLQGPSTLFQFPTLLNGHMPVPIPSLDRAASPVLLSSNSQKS", "procedure,_shortened": "as §1"}, "SPIC": {"molecular_target": "T6, SPIC (Homo sapiens, UniProt Q8N5J4 1-248)", "T6 sequence": "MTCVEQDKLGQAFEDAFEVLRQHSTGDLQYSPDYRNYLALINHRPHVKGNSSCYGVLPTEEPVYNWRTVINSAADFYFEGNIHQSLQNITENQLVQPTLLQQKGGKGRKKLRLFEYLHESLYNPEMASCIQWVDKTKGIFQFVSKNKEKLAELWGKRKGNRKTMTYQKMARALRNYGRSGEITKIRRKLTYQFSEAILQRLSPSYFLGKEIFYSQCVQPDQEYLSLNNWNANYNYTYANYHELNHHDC", "procedure,_shortened": "as §1"}, "ELF4": {"molecular_target": "ELF4 (Homo sapiens, UniProt Q99607 1-663)", "sequence (Q99607 whole entry)": "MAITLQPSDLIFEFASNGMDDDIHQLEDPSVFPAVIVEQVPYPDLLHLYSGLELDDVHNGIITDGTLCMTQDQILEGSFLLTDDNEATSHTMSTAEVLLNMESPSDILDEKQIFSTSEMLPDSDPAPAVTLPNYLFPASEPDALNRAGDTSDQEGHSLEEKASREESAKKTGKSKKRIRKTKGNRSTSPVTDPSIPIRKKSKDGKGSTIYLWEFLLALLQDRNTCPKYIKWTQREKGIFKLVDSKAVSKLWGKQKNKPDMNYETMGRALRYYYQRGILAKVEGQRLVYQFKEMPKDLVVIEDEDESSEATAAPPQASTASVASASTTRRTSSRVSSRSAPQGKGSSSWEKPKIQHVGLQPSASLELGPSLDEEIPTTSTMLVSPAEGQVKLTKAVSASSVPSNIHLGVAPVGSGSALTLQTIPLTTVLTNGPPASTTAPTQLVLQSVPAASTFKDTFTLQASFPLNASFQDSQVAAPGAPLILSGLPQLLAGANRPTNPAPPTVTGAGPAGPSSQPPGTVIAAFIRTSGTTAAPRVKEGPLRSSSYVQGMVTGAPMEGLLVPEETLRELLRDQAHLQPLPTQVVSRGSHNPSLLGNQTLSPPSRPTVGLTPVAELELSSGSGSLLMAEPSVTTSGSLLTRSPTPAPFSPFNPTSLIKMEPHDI", "procedure,_shortened": "as §1"}}}
{"sequence": "TTAGAT", "values": [{"measurement": "binding signal", "setting": "ELK1", "value": "1.16 fold enrichment (6-mer frequency, TF over GST control)"}, {"measurement": "binding signal", "setting": "GABPA", "value": "1.06 fold enrichment (6-mer frequency, TF over GST control)"}, {"measurement": "binding signal", "setting": "ERG", "value": "1.04 fold enrichment (6-mer frequency, TF over GST control)"}, {"measurement": "binding signal", "setting": "ELF1", "value": "1.03 fold enrichment (6-mer frequency, TF over GST control)"}, {"measurement": "binding signal", "setting": "EHF", "value": "1.13 fold enrichment (6-mer frequency, TF over GST control)"}, {"measurement": "binding signal", "setting": "SPIB", "value": "1.05 fold enrichment (6-mer frequency, TF over GST control)"}, {"measurement": "binding signal", "setting": "ELK3", "value": "1.09 fold enrichment (6-mer frequency, TF over GST control)"}, {"measurement": "binding signal", "setting": "SPIC", "value": "1.04 fold enrichment (6-mer frequency, TF over GST control)"}, {"measurement": "binding signal", "setting": "ELF4", "value": "1.12 fold enrichment (6-mer frequency, TF over GST control)"}]}
